Source: PubChem BioAssay (several laboratories)
In the library only some 2.2% were active in any assay of this set; here they are far more common.
VLA-4 inh: inhibition in human VLA-4 binding assay, primary screen, VLA-4 allosteric modulator project, MLPCN library, flow cytometry, VLA-4 expressing cells. ligand binding flow cytometry. inhibition, % (about 7 µM as worked out from the volumes in the protocol). hit rate 0.2% among 330,000. AID 2557, 2010; in the data active = inhibition above about 50%
MEX-5 binding: MEX-5 zinc finger RNA-binding disruptors – biochemical, C. elegans, fluorescence polarization, MLPCN library, primary screen | Zinc finger protein mex-5 (Caenorhabditis elegans), Q9XUB2 | MEX-5/FITC-TCR2 RNA binding; hits give low values | activity score (negative = inhibition of binding), % at 10 µM | hit rate 0.38% among 300,000 | AID 1832, 2009;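 active = inhibition past about -25% in most replicates, and total fluorescence under double the plate's negative control median, limit read from the data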;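 also: 0% = DMSO and -100% = 5 µM competing unlabeled TCR2 RNA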
Granule exo inh: LAMP-1 surface exposure blockers, TALL-104 cells – cell-based, flow cytometry, MLPCN library, primary screen; inhibition, % at 10 µM; hit rate 0.66% among 360,000; TALL-104 LAMP-1 surface exposure; cells stimulated with thapsigargin and PMA;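 active = inhibition above about 55%, limit read from the data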
HTR2A ag: mouse Htr2a agonists via beta-arrestin recruitment, primary screen, cell-based, luminescence | 5-hydroxytryptamine receptor 2A (Mus musculus), P35363 | CHO-K1 mHTR2A beta-arrestin complementation; percent of 30 µM serotonin response | activation, % at 7.6 µM | hit rate 0.66% among 360,000 | AID 624169, 2012;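 active = activation above a run cutoff, the mean activation of all tested compounds plus 3 SD, cut at about 14% in these data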;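 also: 0% = plate median of compound wells and 100% = 30 µM serotonin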
Target sequence (P35363 whole entry, looked up): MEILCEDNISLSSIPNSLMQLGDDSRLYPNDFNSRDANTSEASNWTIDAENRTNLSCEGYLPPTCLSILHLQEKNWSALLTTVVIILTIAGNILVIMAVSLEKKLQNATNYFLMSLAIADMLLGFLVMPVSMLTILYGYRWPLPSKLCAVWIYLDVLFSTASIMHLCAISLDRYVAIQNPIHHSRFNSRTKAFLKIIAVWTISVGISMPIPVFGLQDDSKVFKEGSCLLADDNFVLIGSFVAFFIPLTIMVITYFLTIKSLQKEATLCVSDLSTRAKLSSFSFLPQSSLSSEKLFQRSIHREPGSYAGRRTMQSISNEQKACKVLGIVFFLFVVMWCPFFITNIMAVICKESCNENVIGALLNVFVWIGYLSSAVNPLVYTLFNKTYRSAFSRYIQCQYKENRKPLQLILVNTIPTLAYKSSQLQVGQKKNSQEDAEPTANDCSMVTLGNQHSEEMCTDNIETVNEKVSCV
V-ATPase pH: regulators of yeast V-ATPase proton pumping, primary screen, pHLuorin cytosolic pH fluorescence. response, % at 10 µM. S. cerevisiae. hit rate 0.37% among 350,000; in the data active = response mostly above about 7.3%, no sharp cut-off; inactive = mostly below about 5.4%; also: actives read high
GASC-1 inh: inhibitors of GASC-1 histone demethylase, primary screen, biochemical, fluorescence, DELFIA europium; hit rate 0.069% among 330,000; AID 2099, 2009; inhibition, % at 2.35 µM; Lysine-specific demethylase 4C (Homo sapiens), Q9H3R0; GST-JMJD2C(1-420) H3K9me3 demethylation;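 active = more than half of a compound's replicate wells show inhibition beyond 50%, single wells judged on their own value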;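 also: signal counts dimethyl H3K9 product captured on neutravidin plate; 0% = median of DMSO wells and 100% = 0.3 times that DMSO median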
MOR ag counter: OPRM1 agonists via beta-arrestin recruitment, confirmation, counter-screen for mouse HTR2A agonist project, cell-based, luminescence, single concentration | shares compounds with HTR2A ag | U2OS OPRM1 beta-arrestin PathHunter; DMSO 0%, DAMGO 9.3 µM 100% | hit rate 5.3% among 2,300 | activation, % at 9.3 µM;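 active = mean activation above the mean of DMSO-only wells plus 3 SD, cut at about 0.5% in these data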
HTR2A ag conf: mouse HTR2A agonists, beta-arrestin recruitment, confirmation, cell-based, luminescence, CHO-K1 PathHunter, triplicate. shares compounds with HTR2A ag. DMSO 0%, 30 µM serotonin 100%. activation, % at 7.6 µM. hit rate 19% among 2,300. AID 624381, 2012;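 active = mean activation across triplicates above the hit threshold derived in the original primary screen, cut at about 15% in these data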
* = called active by the depositor; ? = inconclusive; . = no result given; ! = a repeat was not active.

SMILES	VLA-4 inh	MEX-5 binding	Granule exo inh	HTR2A ag	V-ATPase pH	GASC-1 inh	MOR ag counter	HTR2A ag conf
Cc1nc2ncnn2c(C)c1CCC(=O)NCCCN1CCN(c2cccc(Cl)c2)CC1	3	-2	-1	24*	5	-3	0.9*	80*
O=[N+]([O-])c1ccccc1C1Nc2cccc3cccc(c23)N1	11	1	9	2	0	15	.	.
COCCCNC(=O)C[C@H]1C[C@H](C(=O)N2CCOCC2)[C@@]2(CCC3CCCC3)c3[nH]c4cc(-c5ccco5)ccc4c3CCN2C1=O	.	.	-4	15*	-4	.	-1	-3
COc1cc(OC)cc(-c2c(-c3ccsc3)c3cc(Br)ccc3n2C)c1	4	.	-7	15*	-2	2	0	-2
COc1ccc(CCNc2ccc(S(N)(=O)=O)cn2)cc1	9	2	-4	16*	5	1	0	-5
CC1=C(C(=O)N(C(C)C)C(C)C)CC(CC(=O)NC2CC2)C(=O)N1Cc1ccc(C(C)(C)C)cc1 (stereo not given)	.	.	-12	3	.	.	.	.
NS(=O)(=O)c1ccc(Oc2ccc(S(N)(=O)=O)cc2)cc1	-6	3	-2	-4	1	8	.	.
N/C(=N\OC(=O)c1ccncc1)c1cccc([N+](=O)[O-])c1	1	-4	0	-1	-2	-11	.	.
CCCCCCCCNCCS(=O)(=O)NN1CCOCC1	.	.	-2	-1	-3	.	.	.
COc1ccccc1C(=O)NNC(=O)C1CC=CCC1 (stereo not given)	-2	-2	8	19*	-1	16	-1	1
CC1(C)CC(=O)C(C(=O)c2ccccc2)C(=O)C1	12	-1	1	19*	0	4	0	-1
COc1ccc(C(=O)N(C)C2CCCN(Cc3ccccc3F)C2)cc1OC (stereo not given)	-3	-2	-4	17*	-1	-1	-1	-3
COc1ccc(C(=O)N2CCN(C(=O)C3CCCO3)CC2)cc1[N+](=O)[O-] (stereo not given)	6	.	-7	0	0	4	.	.
O=C(c1cc(-c2ccco2)on1)N1CCN(c2ccccc2)CC1	-5	-1	6	30*	0	12	0	-1
CCc1ccc2c(c1)C(=O)C(=O)N2CCS(=O)(=O)c1ccccc1	0	-1	14	21*	-3	7	-1	2
Cc1cccc(NS(=O)(=O)c2ccc(C)c(C(=O)NCC(c3cccs3)N3CCOCC3)c2)c1 (stereo not given)	.	.	0	-3	-2	.	.	.
COc1ccc(-n2c(SCC(=O)Nc3cc(C(=O)O)ccc3C)nc3ccccc3c2=O)cc1Cl	-3	-1	-4	17*	1	-8	-1	-2
COc1ccc(-c2cnc3c(NC(C)=O)cc(-c4ccc(C(=O)N5CCOCC5)cc4)cn23)cc1OC	.	.	11	15*	.	.	0	3
CC(C)N=c1c([N+](=O)[O-])nn(C)n1O	7	1	2	15*	1	-44	-1	-3
Cc1c(-c2ccccc2)[nH]n2c(=O)c3c(nc12)CCCC3	10	0	5	44*	0	0	-1	15*
CCN(CC)Cc1nc2c(c(=O)[nH]1)C(CC)(CC)Cc1ccccc1-2	8	1	8	5	4	-13	.	.
Cc1ccc(S(=O)(=O)N2CCCCC2)cc1NC(=O)c1ccc2c(c1)OCO2	13	-4	3	3	-2	-7	.	.
CCOC(=O)c1ccc(NC(=O)COc2ccc(-n3cnnn3)cc2)cc1	-9	2	0	17*	-1	-21	0	15*
OCCNc1nc(Nc2ccccc2C(F)(F)F)nc(N2CCCC2)n1	12	0	4	17*	-4	2	-1	-3
CN(C)c1ccc(C(CNC(=O)COc2ccc(Cl)cc2)N2CCCC2)cc1 (stereo not given)	9	2	-2	-6	-8	35	.	.
SMILES	VLA-4 inh	MEX-5 binding	Granule exo inh	HTR2A ag	V-ATPase pH	GASC-1 inh	MOR ag counter	HTR2A ag conf
COC(=O)c1cc2n3ccccc3c(C)c(-c3ccccc3)c-2c1C(=O)OC	17	?	-7	18*	6	24	0	1
CC(=O)c1ccc2cc3c(cc2c1)OCO3	.	.	2	2	1	.	.	.
COc1ccc(NC(=O)Cc2nnc(SCC(=O)NC3CCCC3)n2C)cc1	-2	1	2	7	3	10	.	.
O=C(N/N=C/C(Br)=C/c1ccccc1)c1ccncc1	3	1	-10	1	2	3	.	.
CC1CCN(CCCn2c(SCC(=O)Nc3ccccc3Cl)nc3ccccc3c2=O)CC1	7	-1	26	43*	7	-3	0	24*
COC(=O)c1ccccc1NC(=O)CC(=O)Nc1ccccc1C(=O)OC	4	0	-12	-5	-3	-5	.	.
CCc1nc2ccc(C(=O)N3CCN(S(=O)(=O)CC)CC3)cn2c1N(C)CCC(C)C	.	.	-3	-4	.	.	.	.
Cc1nc(-c2ccccc2)sc1C(=O)NN	3	1	1	2	2	14	.	.
Cc1cccc(NS(=O)(=O)c2ccc(NC(=O)N3CCCCC3)cc2)c1	3	-2	0	15*	-1	6	0	-4
CCCCNS(=O)(=O)CCNCc1ccco1	.	.	-5	3	-1	.	.	.
CC(=O)c1c(C)[nH]c(C(=O)Nc2ccccn2)c1C	-1	3	4	15*	9	9	-1	-1
O=C(NCC1CCCCC1)c1cc(S(=O)(=O)N2CCOCC2)ccc1F	6	.	-1	15*	0	6	-1	-2
NC(=O)c1ccc(NS(=O)(=O)c2ccc(S(=O)(=O)N3CCCC3)cc2)cc1	.	.	1	1	-3	.	.	.
COc1ccc(/C=N/NC(=O)c2cccc([N+](=O)[O-])c2)cc1OC(=O)c1ccc(C)cc1	29	-3	-1	20*	-3	-15	0	-8
